# High-throughput results (PubChem BioAssay)
# Compounds with a hit are over-represented: about 4.5% of the library has one in this group of screens.
# Rce1 inh: yeast Ras-converting enzyme inhibition; Q03530; yeast membranes, quenched prenylated peptide cleavage fluorescence; calls only; 290,000 tested, 0.27% active; AID 2563;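 active = fall in fluorescence gain of 50% or more versus controls, with final raw signal at or below 3038400; inconclusive = same 50% fall but final raw signal above 3038400; inactive = fall in fluorescence gain under 50%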;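 also: plate controls were neutral control wells for no effect and wells lacking membranes for full effect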
# Target sequence (Q03530 whole entry, looked up): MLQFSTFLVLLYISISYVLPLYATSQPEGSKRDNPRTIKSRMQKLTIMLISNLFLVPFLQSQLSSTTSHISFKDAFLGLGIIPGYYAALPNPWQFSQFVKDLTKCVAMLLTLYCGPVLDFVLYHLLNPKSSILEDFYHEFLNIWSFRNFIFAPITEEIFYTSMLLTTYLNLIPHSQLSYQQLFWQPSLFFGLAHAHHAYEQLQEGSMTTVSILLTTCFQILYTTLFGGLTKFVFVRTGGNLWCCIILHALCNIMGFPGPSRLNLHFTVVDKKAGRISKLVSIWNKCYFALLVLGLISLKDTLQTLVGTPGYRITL
# GRK2 aptamer HTS: inhibitors of human GRK2 displacing RNA aptamer; P25098; bead flow cytometry, FAM-aptamer displacement from GRK2; inhibition of aptamer binding, % at 10 µM; 330,000 tested, 0.59% active;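 active = inhibition of aptamer binding above 40%, roughly 3 SD of noise, on plates passing a quality check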;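 also: median bead fluorescence of bound FAM aptamer so fluorescent compounds give negative values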
# Efflux pump mplx: inhibitors of Candida antifungal efflux pumps expressed in yeast | S. cerevisiae Candida pump triplex, Nile Red efflux | inhibition, % at 10 µM | 330,000 tested, 0.44% active | AID 485275;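 active = plate passing quality check with inhibition over a set limit, or well fluorescence over plate mean plus 4 SD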;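 also: Nile Red retained in pooled yeast measured as flow cytometry median fluorescence; 0% = buffer negative control and 100% = Enniatin B positive control; higher means more Nile Red kept so more efflux inhibition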
# ALR inh: inhibitors of human sulfhydryl oxidase ALR | purified ALR, DTT oxidation, H2O2 HRP-luminol luminescence | inhibition, % (no concentration beside the values) | 290,000 tested, 3.8% active;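 active = mean replicate inhibition above about 79%, with every replicate also reaching it, limit read from the data; inconclusive = only one of the two criteria met; inactive = mean below limit and not every replicate reaching it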
# Rtt109 Vps75: blocks Candida albicans Rtt109/Vps75 acetyltransferase activity; Q5AAJ8; inhibition, % at 34.9 µM; AID 540336; purified Rtt109/Vps75, ThioGlo CoA-SH fluorescence, 4 h; 330,000 tested, 0.16% active;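 active = inhibition of at least 50% in every replicate; inconclusive = best replicate reaches 50% inhibition but some replicates fall short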
# HDAC3 inh: inhibitors of human histone deacetylase 3 | O15379 | recombinant HDAC3, fluorogenic peptide/trypsin coupled, fluorescence | inhibition, % at 8.3 µM | 320,000 tested, 0.15% active | AID 2718; in the data active = inhibition above about 26%, passing the limit was not always enough; inconclusive = no clear call, values can overlap the other calls
# An asterisk follows results filed as active; i = inactive; ? = inconclusive; . = no result given; + = active, no number.
SMILES,Rce1 inh,GRK2 aptamer HTS,Efflux pump mplx,ALR inh,Rtt109 Vps75,HDAC3 inh
COc1ccccc1-n1c(SCC(=O)Nc2cccc3ccccc23)nc(O)cc1=O,i,2,0,98*,-3,-9
Cc1cccc(C(=O)Nc2nnc(-c3cccnc3)o2)c1,i,2,1,6,-8,4
CCc1ccccc1N(CC(=O)N1CCN(c2ccccc2)CC1)S(C)(=O)=O,i,1,0,98*,-1,0
Cc1cc(C(=O)C(C)OC(=O)c2ccc(NC(=O)CC#N)cc2)c(C)n1-c1ccccc1 (stereo not drawn),i,0,0,-8,0,.
CCC(C)NC(=O)Nc1ccc(Br)cc1 (stereo not drawn),i,0,0,0,.,-6
CCOc1cc(NC2CS(=O)(=O)CC2O)c(OCC)cc1NC(=O)c1ccccc1 (stereo not drawn),i,0,0,89*,-2,0
CCN1CCN(CCNC(=O)CSCc2nc(-c3ccc(OC)c(OC)c3)oc2C)CC1,i,0,0,99*,-9,-6
Cc1ccccc1-n1cnc2c(sc3nc(N4CCOCC4)c4c(c32)CCCC4)c1=O,i,3,0,-3,8,2
O=C(CN1CCOc2ccccc21)NCc1cccs1,i,2,0,99*,10,-7
COc1cc(/C=N/N=C/c2cc(OC)c(O)c(OC)c2)cc(OC)c1O,i,6,0,98*,18,11
CC(=O)N1CCN=C1SCc1ccccc1Cl,i,1,0,101*,4,-3
O=C(Nc1nc2c(s1)CCc1ccccc1-2)c1cccs1,i,0,0,-25,-31,3
NS(=O)(=O)c1ccc(N/N=C/c2ccc[nH]2)c([N+](=O)[O-])c1,i,1,0,97*,0,6
O=C(Oc1cc(=O)n2ccccc2n1)c1ccccc1,i,2,0,22,-5,38*
C#CCOCCOCCOCCNc1nc(N2CCN(C(=O)CCCCCCCCCCNC(=O)Cn3cc(C[C@@H](C)O)nn3)CC2)nc(N2CCN(C(=O)CCCCCCCCCCNC(=O)[C@H](CCCCN)n3cc(C[C@@H](C)CC)nn3)CC2)n1,.,0,0,-17,44,9
Cc1ccc(C(=O)CSc2nc(C)cc(=O)[nH]2)cc1,i,0,0,98*,0,2
Cc1noc(NS(=O)(=O)c2ccc(NC(=O)CSc3nc4c(cc3C#N)CCCCC4)cc2)c1C,i,0,0,54,5,4
O=C(COC(=O)/C=C/c1ccc(Cl)cc1Cl)NCC1CCCO1 (stereo not drawn),.,0,0,12,0,5
COc1ccc(CNC(=O)COC(=O)c2ccc(Br)o2)cc1,.,2,1,-2,5,-1
COc1ccc(NC2CCCN(C(=O)c3cccs3)C2)cc1 (stereo not drawn),i,0,0,99*,-3,1
O=C(NNC(=S)Nc1ccccc1)c1cc(Br)ccc1Cl,i,46*,0,58,4,0
CC1CCN(Cc2c(C(=O)N/N=C/c3cccc(C(F)(F)F)c3)nnn2-c2nonc2N)CC1,+,0,0,-4,0,5
Cc1ccc2c(CC(=O)N3CCN(c4ccccc4)CC3)coc2c1,i,2,0,.,-1,5
COC(=O)c1ccc(NC(=O)CSCC(=O)OCC(=O)c2ccc(Br)cc2)cc1,i,5,0,99*,-4,10
CCNC(=O)Nc1cc(OC)c(OC)cc1C(=O)O,i,0,0,-9,10,-17
SMILES,Rce1 inh,GRK2 aptamer HTS,Efflux pump mplx,ALR inh,Rtt109 Vps75,HDAC3 inh
COc1ccc(C2CC(=O)N3CN(c4ccccc4F)CSC3=C2C#N)cc1OC (stereo not drawn),i,0,0,-37,-2,12
O=[N+]([O-])c1ccc(C[n+]2cccc3ccccc32)cc1,i,0,0,-26,2,-4
CCOc1ccccc1NC(=O)CCS(=O)(=O)c1ccc2c(c1)CC(C)N2C(C)=O (stereo not drawn),i,1,0,-14,-3,8
COC(=O)c1ccc(NC(=O)CSc2nc3ccccc3c(=O)[nH]2)cc1,i,2,0,-22,9,9
CCn1ccnc1C(O)c1ccc(N(C)C)cc1 (stereo not drawn),i,2,0,99*,-4,0
CCN1CCN(c2ccc(S(=O)(=O)N3CCOCC3)cc2NC(=O)c2cc(Cl)nc3ccccc23)CC1,i,2,0,-8,10,-2
